# Laboratory results taken from PubChem BioAssay (NCATS).
# Where “and” joins values, the source holds several entries; their conditions need not be identical. Equal values may be shown once. Inconclusive results are not listed. Unmarked numbers belong to inactive results. Calls of active or inactive are those of the source. The call rests on the fitted dose curve; in most records, active means well fitted curve in the direction sought with a large enough effect; inconclusive means small, poorly fitted or top-dose-only effect, or another doubt; inactive means no such curve, though single readings can be large; an effect the other way counts as inactive or inconclusive.
# Tests used:
# [1] = target: Cellular tumor antigen p53 (Homo sapiens) (UniProt P04637); experiment: Primary qHTS for small molecule compounds that upregulate eGFP-tagged delta133p53alpha (in N-terminal) cells. (AID 2060322); conditions: NCI-H358 eGFP-delta133p53alpha fluorescence, 24 h; activation: active compounds read high; further: nearly all actives have a fitted effect of over 75% in size; further: potency means the concentration at half of the fitted maximal effect;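 on activation: cells pre-induced with doxycycline then dosed without doxycycline; series mostly up to about 56 µM; 0% = DMSO vehicle and 100% = reference activator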
# Sequence of Cellular tumor antigen p53 (Homo sapiens) (P04637 whole entry, looked up): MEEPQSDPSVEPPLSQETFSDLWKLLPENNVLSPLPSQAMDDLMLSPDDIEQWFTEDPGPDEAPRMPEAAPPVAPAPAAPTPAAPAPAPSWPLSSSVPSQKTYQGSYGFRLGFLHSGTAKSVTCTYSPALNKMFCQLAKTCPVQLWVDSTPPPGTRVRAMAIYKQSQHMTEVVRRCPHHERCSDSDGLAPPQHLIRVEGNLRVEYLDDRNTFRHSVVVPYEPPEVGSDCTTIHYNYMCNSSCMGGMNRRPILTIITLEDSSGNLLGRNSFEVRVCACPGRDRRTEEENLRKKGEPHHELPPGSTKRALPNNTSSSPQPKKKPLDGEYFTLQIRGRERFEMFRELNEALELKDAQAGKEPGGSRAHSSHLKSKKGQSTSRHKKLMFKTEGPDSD
# Summary of the method: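 NCI-H358 cells pre-induced 24 h with 10 ng/ml doxycycline for eGFP-delta133p53alpha, plated dox-free and exposed 24 h at 37C to titrated compounds. Fixed, Hoechst-stained; gated GFP peak intensity by laser scanning cytometry, normalized to DMSO (0%) and 57.5 uM 5-azacytidine (100%).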
# [2] = target: Aldehyde dehydrogenase, mitochondrial (Homo sapiens) (UniProt P05091); experiment: qHTS for Inhibitors of the Aldehyde Dehydrogenase Family (ALDH2) Primary screen (AID 2061308);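 further: plate controls were vehicle for no effect and reference inhibitor for full effect; nearly all actives have a fitted effect of over 55% in size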
# [3] = target: Retinaldehyde dehydrogenase 3 (Homo sapiens) (UniProt P47895); experiment: qHTS for Inhibitors of the Aldehyde Dehydrogenase Family (ALDH1A3) Primary screen (AID 2061315);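 further: plate controls were DMSO vehicle for no effect and reference inhibitor for full effect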
# [4] = BET inhibitor-based combinations targeting novel dependencies in MECOM-rearranged (r) AML: MV-4-11 cell line (AID 2202233); further: nearly all actives have a fitted effect of over 45% in size; further: potency means the concentration at half of the fitted maximal effect
# Summary of the method: (§1)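 Each compound is tested in an 11-point concentration series against 500 seeded cells/well for 48 hr. The luminescent viability signal is normalized to DMSO and blank wells, then reduced to AUC and a cell-line-centred Z-AUC.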
# [5] = BET inhibitor-based combinations targeting novel dependencies in MECOM-rearranged (r) AML: UCSD-AML1 cell line (AID 2202235); further: nearly all actives have a fitted effect of over 40% in size; further: potency means the concentration at half of the fitted maximal effect
# Summary of the method: as §1
# [6] = BET inhibitor-based combinations targeting novel dependencies in MECOM-rearranged (r) AML: AML-191 cell line (AID 2202236; further: nearly all actives have a fitted effect of over 35% in size; further: potency means the concentration at half of the fitted maximal effect)
# Summary of the method: (§2)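 A 48 hr incubation preceded viability reading by CellTiter-Glo, with 15 min room-temperature development. Dose series had 11 points; normalization used DMSO and empty wells; AUC was computed and mean-centered per line as Z-AUC.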
# [7] = BET inhibitor-based combinations targeting novel dependencies in MECOM-rearranged (r) AML: HNT-34 cell line (AID 2202234); further: nearly all actives have a fitted effect of over 35% in size; further: potency means the concentration at half of the fitted maximal effect
# Summary of the method: as §1
# [8] = BET inhibitor-based combinations targeting novel dependencies in MECOM-rearranged (r) AML: AML-194 cell line (AID 2202237; further: nearly all actives have a fitted effect of over 40% in size; further: potency means the concentration at half of the fitted maximal effect)
# Summary of the method: as §2
SMILES,activation [1],Potency [2],Potency [3],Potency [4],Potency [5],Potency [6],Potency [7],Potency [8],Potency [1],"activity change, negative = inhibition [2]","activity change, negative = inhibition [3]"
CC(C)(CNC(=O)c1cccc(-c2noc(C(F)(F)F)n2)c1)c1coc(-c2ccccc2)n1,-0.477%,inactive,inactive,23.5 µM (active),inactive,11.8 µM (active),–,–,–,–,–
CC(C)Nc1cc(C(F)(F)F)cc2nc(NC(=O)c3cccnc3)nn12,-46.7% and -1.43%,inactive,inactive,inactive,inactive,inactive,–,–,–,–,–
CC(C)(C)Sc1c(CC(C)(C)C(=O)O)n(Cc2ccc(Cl)cc2)c2ccc(OCc3ccc4ccccc4n3)cc12,0%,inactive,inactive,26.3 µM (active),–,–,26.3 µM (active),–,–,–,–
N#Cc1c(C2CCNCC2)cc(-c2c(O)cccc2OCC2CC2)nc1N,-1.56%,inactive,inactive,–,16.6 µM (active),26.3 µM (active),23.5 µM (active),16.6 µM (active),–,–,–
CN(C)C(=O)c1cc2cnc(Nc3ccc(N4CCNCC4)cn3)nc2n1C1CCCC1,15.2%,inactive,inactive,–,inactive,inactive,inactive,inactive,–,–,–
COc1cc2ncnc(-n3nc(-c4ccccn4)nc3N)c2cc1OC,13.4%,inactive,inactive,1.48 µM (active),4.68 µM (active),4.17 µM (active),2.35 µM (active),6.61 µM (active),–,–,–
Cc1ccccc1-n1nc(-c2c(-c3ccc(F)cc3)nn3c2NC[C@@H](CO)C3)ccc1=O,2.68%,inactive,inactive,inactive,–,–,–,inactive,–,–,–
Cc1cn2cc(C(=O)N(C)CCO)cc(N[C@@H]3CCOc4cccc(C)c43)c2n1,-18% and -4.46%,inactive,inactive,inactive,inactive,inactive,inactive,inactive,–,–,–
CC(C)[C@](O)(c1ccc2cc(OC(F)F)c(OC(F)F)cc2c1)c1cn[nH]n1,12.3%,inactive,inactive,–,inactive,–,18.6 µM (active),–,–,–,–
CC(C)(N)c1ccc(-c2nc3ccccc3nc2-c2ccccc2)cc1,25%,inactive,inactive,–,–,20.9 µM (active),–,–,–,–,–
COc1cc2nccc(Oc3ccc(NC(=O)Nc4cc(C)on4)c(Cl)c3)c2cc1OC,–,inactive,inactive,1.05 µM (active),16.6 µM (active),7.42 µM (active),0.209 µM (active),6.61 µM (active),30.6 µM (active) and 21.3 µM (active),–,–
CC(C)(O)CCc1ccc(OCc2cc(-c3cccc(OC(F)F)c3)c3ncccc3c2)cc1,8.96%,inactive,inactive,18.6 µM (active),inactive,–,–,–,–,–,–
Cc1cc(F)c(C(=O)Nc2cccc(-c3nncn3C(C)C)n2)cc1-n1cnc(C2CC2)c1,35%,inactive,inactive,10.5 µM (active),16.6 µM (active),18.6 µM (active),20.9 µM (active),–,–,–,–
CCN1CCN(c2ccc(Nc3cc(N(C)C(=O)Nc4c(Cl)c(OC)cc(OC)c4Cl)ncn3)cc2)CC1,34.2% and 7.14%,inactive,inactive,–,–,26.3 µM (active),13.2 µM (active),–,–,–,–
O=c1[nH]nc(OCCCc2ccc(Cl)cc2)c(NCc2cccnc2)c1Br,-4.06% and -19.1%,inactive,inactive,–,–,–,–,20.9 µM (active),–,–,–
N#CC[C@H](C1CCCC1)n1cc(-c2ncnc3[nH]ccc23)cn1,7.18% and -12.3%,inactive,inactive,–,–,5.9 µM (active),–,–,–,–,–
CCC(=O)N1CCN(c2ccc(-n3c(=O)ccc4cnc5ccc(-c6cnc7ccccc7c6)cc5c43)cc2C(F)(F)F)CC1,41.3%,–,–,–,0.0091 µM (active),–,–,–,–,-6.8% [at 11.2 µM],3.25% [at 11.2 µM]
NC1CCC(N[C@@H]2C[C@H]2c2ccccc2)CC1 (stereo partly drawn),3.67% and 27.6%,inactive,inactive,–,0.0019 µM (active),inactive,–,inactive,–,–,–
C[C@@H](N)c1ccc(C(=O)Nc2ccnc3[nH]ccc23)cc1,21.5%,inactive,inactive,3.72 µM (active),18.6 µM (active),16.6 µM (active),–,14.8 µM (active),–,–,–
N#Cc1cccc(-c2c[nH]c3ncnc(N4CCOCC4)c23)c1,-5.36%,inactive,inactive,–,inactive,18.6 µM (active),–,inactive,–,–,–
CCn1c(C(=O)N(C2CC2)C2CC2)cc2c3c(ncn3C)c(Nc3cc(C)n(C)n3)nc21,-29.5%,inactive,inactive,2.63 µM (active),3.32 µM (active),–,16.6 µM (active),–,–,–,–
